We go through 1 compound from PubChem BioAssay AID488859 (Sanford-Burnham Center for Chemical Genomics, 2010).

About 970 (69%) of roughly 1,400 compounds were called active. About 5% were inconclusive and are not listed. Cut-off read from the data, not from the text of the source: active = inhibition above about 45%; inconclusive = no clear call, values can overlap the other calls; inactive = below that. The set was probably picked from earlier hits. These entries were drawn from the full list.

Sequence of Ubiquitin-conjugating enzyme E2 N (Homo sapiens) (P61088 whole entry, looked up): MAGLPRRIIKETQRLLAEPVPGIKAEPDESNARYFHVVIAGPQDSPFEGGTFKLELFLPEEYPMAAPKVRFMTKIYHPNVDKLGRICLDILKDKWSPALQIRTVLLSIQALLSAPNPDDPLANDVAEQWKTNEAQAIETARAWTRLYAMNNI

This assay concerns the target Ubiquitin-conjugating enzyme E2 N (Homo sapiens) (UniProt P61088). The experiment in a line: retested blockers of UBC13 chain formation – biochemical, TR-FRET, single concentration, confirmation (AID 488859). The conditions noted are these: UBC13 polyubiquitination, at 10 µM, stronger effect = higher value. (In TR-FRET formats the signal depends on donor and acceptor labels being close together.)
`CNCC(O)c1cc(F)c(OCc2ccccc2)c(OCc2ccccc2)c1F` (stereo unspecified): the inhibition (in general, the drop in the measured response relative to a control, in per cent) is 50.4% (active).
